# PubChem BioAssay AID588335 (The Scripps Research Institute Molecular Screening Center, 2011)
# The whole screen tested about 360,000 compounds, of which about 4,500 (1.2%) were called active. The sample as a whole holds a higher share of actives than the screen did. Values without a mark were called inactive. Cut-off read from the data, not from the text of the source: active = inhibition above about 30%; inactive = the rest.
# Assay: inhibition of GDH and TPI enzymes – biochemical, absorbance, full deck, artefact control for M. tuberculosis FBA inhibitor project, primary screen (AID 588335);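 note: 0% = DMSO wells and 100% = wells lacking the enzyme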
# Conditions: GDH-TPI coupled enzyme counterscreen, NADH absorbance; at 4.8 µM; stronger effect = higher value
row,Compound,inhibition
1,COc1ccc(CNC(=O)c2ccc(Br)s2)cc1OC,-1.03%
2,COc1ccc(C(=O)Oc2ccc(-c3nnco3)cc2)cc1S(=O)(=O)N1CCOCC1,7.83%
3,CSc1ccc(/C=C2\NC(=O)NC2=O)cc1,27.3%
4,Cc1ccc(N2C(=O)C3C4C=CC(CC4)C3C2=O)cc1Cl (stereo not given),0%
5,C1=C(N2CCOCC2)/C(=C/c2nc3ccccc3[nH]2)CC1,34.8% (active)
6,Cc1cccc(S(=O)(=O)N(C)C[C@H]2OCc3cnnn3CCCC(=O)N([C@@H](C)CO)C[C@H]2C)c1,-13.4%
7,CC(C)CN(C(=O)COC(=O)c1ccc2ccccc2c1)c1c(N)n(Cc2ccccc2)c(=O)[nH]c1=O,2.15%
8,COc1ccc(CC(=O)c2ccc(O)cc2O)cc1OC,26.1%
9,COc1ccc(/C=N/Nc2cc(N3CCOCC3)nc(C)n2)c(OC)c1,68.5% (active)
10,CCCCCCCCn1c2c(c(=N)c3c1CCC3)CCCC2,-7.26%
11,COC(=O)CSc1nnc(NC(=O)CCc2ccccc2)s1,3.45%
12,COC(=O)c1cc(C(=O)CSc2nc(C)cc(C)n2)ccc1O,31.6% (active)
13,O=C(Nc1ccc(F)c([N+](=O)[O-])c1)C1CCCO1 (stereo not given),7.32%
14,Cc1c(NC(=O)C(=O)N/N=C/c2cccs2)c(=O)n(-c2ccccc2)n1C,6.43%
15,Cc1ccccc1-n1c(C)cc(/C=C2\NC(=O)NC2=O)c1C,32.7% (active)
16,COCCN1C(=O)C(=O)/C(=C(/O)c2ccc(S(=O)(=O)N3CCCCC3)cc2)C1c1ccc(OC)c(OC)c1 (stereo not given),33.3% (active)
17,CCOc1cc(C)ccc1OCc1nnc(SCC(=O)Nc2cccc(C(=O)O)c2)n1-c1ccccc1,5.71%
18,Cc1cc(C)nc(N/N=C/c2c(CO)cnc(C)c2O)n1,16.2%
19,CC(C)OCCCNC(=O)CNC(=O)c1cccs1,3.27%
20,CCC(=O)Nc1c(S(=O)(=O)c2ccccc2)c2nc3ccccc3nc2n1Cc1ccccc1,27%
21,O=C(O)/C=C\C(=O)Nc1ccc(OCc2ccccc2)cc1,5.18%
22,CCCCC(=O)Nc1nc(C)c(-c2csc(Nc3ccc(Cl)cc3)n2)s1,11.2%
23,CNC(=O)/C(=C\C=C\c1ccccc1)NC(=O)c1ccc([N+](=O)[O-])cc1,39.1% (active)
24,Cc1ccccc1OCCOc1ccc([N+](=O)[O-])cc1/C=N/n1cnnc1,3.11%

row,Compound,inhibition
1,CCc1ccc(C(=O)COC(=O)c2ccco2)cc1,-8.19%
2,Cc1ccc(/C=N/NC(=O)Cn2nc(C)c(Br)c2C)o1,5.47%
3,Cc1ccccc1C(CC(=O)c1cccs1)C(C#N)C#N (stereo not given),0%
4,CC(=NNC(N)=O)C1CC2CCC1CC2 (stereo not given),4%
5,COc1ccc(C(=O)Nc2ccc(C3(C#N)CCCC3)cc2)cc1OC,9.36%
6,CCc1c(C)nc(N)n2c(SCC(=O)NC3CCCCC3)nnc12,0%
7,CCN(CC)CCCNC(=O)c1ccc2c(=O)n(Cc3ccc4c(c3)OCO4)c(=S)[nH]c2c1,3.66%
8,Cc1nnc(SCc2cccc(Cl)c2)n(N)c1=O,-5.68%
9,C/C(=C\C(=O)c1cccnc1)Nc1ccc(C)c(C)c1,31.1% (active)
10,CC/C(=N\NC(=O)c1ccccc1O)c1c(O)n(Cc2ccccc2)c(=O)[nH]c1=O,57% (active)
11,O=C(Nc1ccccc1F)c1cc(S(=O)(=O)N2CCCCC2)cs1,-3.77%
12,COc1ccc(C(=O)CN2C(=O)NC(C)(c3ccc(C)cc3)C2=O)cc1OC (stereo not given),-0.32%
13,Cc1ccc(-c2csc(C(C#N)=C(O)CN3CCN(C(=O)c4ccco4)CC3)n2)cc1,21.6%
14,COc1cc(/C=C(\C#N)c2nc3ccccc3[nH]2)ccc1O,31.3% (active)
15,Cc1csc(CN(C)C(=O)CC2C(=O)NCCN2CC(C)(C)C)n1 (stereo not given),-0.64%
16,NC(=O)CC(NC(=O)Cc1ccc(Br)cc1)c1ccc(NC2CC3CCC2C3)c([N+](=O)[O-])c1 (stereo not given),-1.99%
17,O=C(O)c1ccc(N/N=C/c2ccc3ncccc3c2)cc1,34% (active)
18,CC(Sc1cccc[n+]1[O-])C(=O)Nc1cccc(S(=O)(=O)N2CCOCC2)c1 (stereo not given),0%
19,O=C(COC(=O)/C=C/c1ccc2c(c1)OCO2)NC1CCS(=O)(=O)C1 (stereo not given),23.7%
20,CCOC(=O)c1cc(S(=O)(=O)NCCc2ccc(OC)c(OC)c2)cn1C,1.68%
21,Cn1c(SCC(=O)Nc2ccc(Cl)cc2)nc(O)cc1=O,4.39%
22,C=CCN(c1ccc(C(=O)Nc2cc(C)cc(C)c2)cc1)S(C)(=O)=O,4.51%
23,O=C(NCCc1ccccn1)c1cc(-c2ccc(Cl)cc2)nc2ccccc12,19.5%
24,O=C(NCCCN1CCCCCC1)c1ccc(N2CCCC2=O)cc1,3.81%

row,Compound,inhibition
1,O=C(C[C@H]1C[C@H]2c3cc(NS(=O)(=O)c4ccc(F)cc4)ccc3O[C@H]2[C@H](CO)O1)NCc1cc(F)ccc1F,-2.37%
2,CCOC(=O)c1cc2cc3ccccc3cc2oc1=O,38.1% (active)
3,CCN(CC)CCNc1nc(-c2ccc(OC(F)F)cc2)c(C)s1,2.11%
4,CN(C(=O)CCNC(=O)Cn1ccc2ccccc2c1=O)c1ccc(Br)cc1,1.56%
5,CC1(c2ccccc2)NC(=O)N(CC(=O)N2CC(=O)Nc3ccccc32)C1=O (stereo not given),-7.8%
6,CCOc1ccc(CN(C)C(=O)c2ccc(=O)[nH]c2)cc1,1.51%
7,COc1ccc(-c2cc(=O)oc3cc(OCC(=O)N[C@@H](Cc4c[nH]c5ccccc45)C(=O)O)ccc23)cc1,32.4% (active)
8,CC(CO)(CO)NC(=O)c1ccc(=O)[nH]n1,8.64%
9,CC(C)[C@H](NC(=O)c1ccccc1F)C(=O)Nc1cccc(S(=O)(=O)N2CCOCC2)c1,-3.11%
10,CCCN(c1ccc(C)cc1)c1nc(=O)c2cccnc2s1,8.86%
11,CC(C)(C)n1nnnc1C(c1ccccc1F)N1CCN(C(=O)c2ccco2)CC1 (stereo not given),-4.67%
12,CCN1C(=O)[C@H]2[C@@H](c3ccccc3)N[C@]3(CCCN(Cc4ccc(C)cc4)C3=O)[C@H]2C1=O,-3.32%
13,Cc1ccc(C)c(NC2=NCC(=O)N2c2ccc3c(c2)OCCO3)c1,-1.83%
14,Cc1nonc1C(=O)N/N=C/c1ccc(O)cc1,29.1%
15,COc1ccc2c3c(c(=O)oc2c1OCC(=O)C(C)(C)C)CCCC3,-0.64%
16,O=C1COc2ccc(C(=O)COC(=O)c3cccnc3Cl)cc2N1,1.57%
17,COC(=O)C1=NN(c2ccccc2)C2C(=O)N(c3ccccc3OC)C(=O)C12 (stereo not given),21%
18,COc1ccc2sc(-c3ccc(N(C)C)cc3)c(-c3ccc4cc[nH]c4c3)c2c1,33.5% (active)
19,COc1cccc(-c2sc3ccc(OC)cc3c2-c2ccc(OCCN3CCCCC3)cc2)c1,0.91%
20,Cc1occc1C(=O)N/N=C/c1ccc(-c2cccc([N+](=O)[O-])c2)o1,34% (active)
21,COc1ccc(OC)c(NC(=O)C2(C)CCN2C(=O)Cc2ccccc2)c1 (stereo not given),7.08%
22,CCOC(=O)c1c(N)sc2c1CCCC2=O,36% (active)
23,O=C(Nc1nnc(S(=O)(=O)N2CCCCCC2)s1)c1cccc(Br)c1,16.8%
24,COCCN(CCOC)S(=O)(=O)c1ccc(C(=O)Nc2nc3c(s2)CCc2ccccc2-3)cc1,9.74%

row,Compound,inhibition
1,CN(C)CCCOc1ccc(-c2ccc3nccn3c2)cn1,6.19%
2,COc1ccc(S(=O)(=O)NC(C)C(=O)NCc2ccncc2)cc1Cl (stereo not given),-4.46%
3,Cc1ccc(C)c(S(=O)(=O)N(C)c2ccc(OC(=O)C3CCN(C(=O)c4ccc(F)cc4)CC3)cc2)c1,-2.88%
4,O=C(COC(=O)c1ccccc1C(=O)c1ccccc1)c1ccco1,-5.13%
5,O=C(CCn1c(=S)[nH]c2cc3c(cc2c1=O)OCO3)NCc1ccc(Cl)cc1,20.7%
6,COCCN1C(=O)C(=O)/C(=C(/O)c2ccc(S(=O)(=O)N3CCOCC3)cc2)C1c1ccc(OC)c(OC)c1 (stereo not given),9.09%
7,CC(=O)C1=C(O)C(=O)N(c2ccc(Br)cc2)C1c1ccc([N+](=O)[O-])cc1 (stereo not given),21.6%
8,O=S(=O)(c1ccc(SCc2ccc(Br)cc2)nc1)N1CCOCC1,0.32%
9,O=C1CC(C(=O)O)NC(=S)N1 (stereo not given),-5.96%
10,Cc1cn(C2CC(O)C(CO)O2)c(=O)n(CCCc2ccccc2)c1=O (stereo not given),-7.8%
11,O=C(NC1CCCCC1)C1CCC(CNS(=O)(=O)c2ccccc2)CC1 (stereo not given),-8.09%
12,O=C(Oc1cccc(N2C(=O)C3C4c5ccccc5C(c5ccccc54)C3C2=O)c1)c1ccco1 (stereo not given),10.9%
13,O=C(CNC(=O)C1COc2ccccc2O1)N/N=C/c1cc(Br)c(O)c(Br)c1 (stereo not given),33.5% (active)
14,OC(c1nnc(-c2ccccc2)o1)c1cccs1 (stereo not given),-12.3%
15,CCOc1cc(/C=N/NC(=O)c2ccncc2)cc(Br)c1O,0%
16,O=C(c1ccc(Cn2cc([N+](=O)[O-])cn2)o1)N1CCCC1,-17.2%
17,Cc1ccccc1NC(=O)Cc1nc(COC(=O)C(C)(C)Oc2ccc(Cl)cc2)cs1,-5.31%
18,COCCCn1c(SCc2cccc(OC)c2)nc2cc(OC)c(OC)cc2c1=N,-0.63%
19,COc1ccc(C(=O)CCC(=O)Nc2cccnc2)c(OC)c1,-6.9%
20,CCN1C(=NCCc2cccnc2)N[C@@H](c2ccccc2)[C@H](C(=O)OC)[C@H]1C,-8.4%
21,COc1c(O)cc2oc(-c3ccc(O)c(O)c3)cc(=O)c2c1O,22%
22,CCCCSc1[nH]c(=O)c(C(=O)OCC)cc1C#N,36.1% (active)
23,CC1(C)Cc2ccccc2/C(=C/C(=O)c2ccccc2)N1,4.27%
